From PubChem
Shown are actives, neighbours in structure and some others; about 21% of the full set was active somewhere.
Shiga toxin inh – blocks Shiga toxin action in Vero cells. Vero cells, Shiga toxin protein synthesis inhibition reporter. inhibition, % at 38.7 µM. actives 9.2% (n = 290,000); in the data active means inhibition mostly above about 28%, no sharp cut-off; inactive means mostly below about 43%
Pf growth 48h – P. falciparum growth inhibition at 48 hours (one generation); P. falciparum luciferase growth in erythrocytes, 48 h; Potency, µM (titrated, usually from 28.7 µM), usual class: inhibitors; actives 5.9% (n = 310,000); AID 504832
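Parasite viability was followed by luminescence of a genomically integrated firefly luciferase. Cultures held 0.1% parasitemia at 2% hematocrit (final), incubated under 5% CO2 at 37 C.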
NS1 inh – influenza NS1 inhibition; AID 2326; actives 0.4% (n = 270,000); Potency, µM (doses to about 46.1 µM); calls by dose curve; further: actives are rising curves; nearly all actives have a fitted effect of over 50% in size
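Growth recovery, yeast-based: influenza A NS1 expressed in S. cerevisiae causes slow growth, and suppressors are detected by OD600. The parent strain without NS1 is used as positive control.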
Cycloheximide cs – counter-screen for Shiga toxin inhibitors: cycloheximide protein synthesis inhibition | cell reporter, cycloheximide protein synthesis inhibition counterscreen | max response, % | actives 12% (n = 300,000) | AID 2314; in the data active means max response mostly above about 13%, no sharp cut-off; inactive means mostly below about 14%; further: read at 38.3 µM for the half of the compounds with a filed dose
SARS PLP yeast – SARS-CoV PLP inhibition in yeast; actives 0.19% (n = 330,000); S. cerevisiae expressing SARS-CoV PLpro, growth rescue; Potency, µM (titrated, usually from 32.9 µM), actives largely listed as activators; calls by dose curve; further: nearly all actives have a fitted effect of over 55% in size
Pf growth 96h – inhibits malaria parasite growth, 96 h | actives 6.9% (n = 320,000) | Potency, µM (highest dose often 28.7 µM), usual class: inhibitors | P. falciparum luciferase reporter growth, 96 h
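Infected RBCs, 2% Hct / 0.05% parasitemia final; luciferase-reporter P. falciparum; cpd 96 h, 37 C, 5% CO2; luciferase detection reagent; luminescence.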
Each line names hits and unclear results; the compound was inactive in the other large screens. Unless noted, the call rests on the fitted dose curve; in most records, active means well fitted inhibition curve with a large enough effect; inconclusive means small, poorly fitted or top-dose-only effect, or another doubt; inactive means no such curve, though single readings can be large or run the other way.

CCc1nnc(NC(=O)CSc2nnc(-c3ccc(O)cc3)n2C)s1	none
Cc1nc2ccc(NC(=O)N(C)c3ccccc3)cc2s1	Shiga toxin inh 55, Cycloheximide cs 40
Cc1ccc(NC(=O)c2cccc(-n3cnnn3)c2)cc1Cl	Pf growth 48h 9.3µM, Pf growth 96h inconclusive (no result: Shiga toxin inh, NS1 inh, Cycloheximide cs)
CN(C)/C=C/C(=O)c1ccccc1OCc1cnc(Cl)s1	none
CCOc1ccc(S(=O)(=O)Nc2nc3ccc(OC)cc3s2)cc1	none (no result: Pf growth 48h)
O=C(c1ccc(C#CC2(O)CCCCC2)cc1)N1CCN(Cc2ccccc2)CC1	Pf growth 48h inconclusive, Pf growth 96h 10µM
Cc1ccc(Nc2nc(-c3ccccc3)cs2)nc1	Cycloheximide cs 27.0
Cc1ccc(C(=O)NC(=S)Nc2nc(-c3cccc([N+](=O)[O-])c3)cs2)c(Cl)c1	none (no result: NS1 inh)
CC(C)NC(=O)N(C)C[C@H]1Oc2ccc(NC(=O)NC3CCCCC3)cc2C(=O)N([C@H](C)CO)C[C@@H]1C	none (no result: Shiga toxin inh, Pf growth 48h, NS1 inh, Cycloheximide cs, Pf growth 96h)
O=C(COc1cccc2c1CCNC2=O)Nc1ccc(Cl)cc1	Pf growth 96h inconclusive (no result: Shiga toxin inh, NS1 inh, Cycloheximide cs)
Cc1cccc(C)c1Nc1nnc(SC(C)C(=O)Nc2c(C)n(C)n(-c3ccccc3)c2=O)s1 (stereo not drawn)	Pf growth 96h inconclusive
O=C(Nc1cccc(S(=O)(=O)N2CCOCC2)c1)c1cn(-c2ccccc2)nc1-c1ccccc1	Pf growth 96h 10µM
Cc1cc(SCC(=O)c2cccs2)n2nc(C)c(-c3ccccc3)c2n1	Shiga toxin inh 39, Pf growth 48h inconclusive, NS1 inh inconclusive, Cycloheximide cs 39
O=C(CSc1nc2ccccc2n1CC(=O)N1CCCCC1)N1CCCCC1	none
S=C(NCc1ccc2c(c1)OCO2)NCc1ccc2c(c1)OCO2	none
CCCC(c1nnnn1CS(=O)(=O)c1ccc(C)cc1)N1CCN(CC)CC1 (stereo not drawn)	Pf growth 48h inconclusive
COc1ccc(C)cc1NC(=O)Nc1ccc(C(=O)N2CCCC2)cc1	Shiga toxin inh 48, Cycloheximide cs 14
O=C(COc1ccccc1Cl)Nc1ccc(Cl)cn1	Shiga toxin inh 63, Cycloheximide cs 39, Pf growth 96h 10µM
COCCn1c(SCC(=O)NCC2CCCO2)nc2c([nH]c3ccccc32)c1=O (stereo not drawn)	none
CC(=O)Nc1ccc(C(=O)NNC(=O)C2C3CCCCC32)cc1 (stereo not drawn)	Pf growth 96h inconclusive
CCCNC(=O)OC[C@H]1O[C@H](CCO/N=C/c2ccc(C(=O)N3[C@H](c4ccc(C)cc4)[C@@H](C)CC[C@H]3C(=O)OC)cc2)C=C[C@@H]1Oc1ccc(OC)cc1	Pf growth 48h inconclusive, Pf growth 96h 2.1µM
CC(C)[C@H](NC(=O)[C@@H]1Cc2ccccc2CN1)C(=O)Nc1ccc2c(c1)OCO2	Pf growth 48h inconclusive, Cycloheximide cs 23, Pf growth 96h inconclusive
Cc1cccc(NC2=C(Cl)C(=O)OC2OC(C)C)c1 (stereo not drawn)	none (no result: NS1 inh)
Cc1cccc(NC(=O)c2cccc(OC(=S)N3CCOCC3)c2)c1C	Pf growth 96h 1.9µM
CCCC(C(=O)NC1CCCC1)N(CC1CCCO1)C(=O)CNS(=O)(=O)c1ccccc1 (stereo not drawn)	none
Cc1cc(NC(=O)c2cc(C3CC3)on2)no1	Shiga toxin inh 73, Cycloheximide cs 40
O=C(NC(C(=O)c1ccccc1)N1CCCCC1)c1ccccc1 (stereo not drawn)	Shiga toxin inh 72, Cycloheximide cs 33
Cc1ccc(NC(=O)C(OC(=O)c2ccccc2Cl)c2ccccc2)cc1Cl (stereo not drawn)	none
O=C(COC(=O)COc1ccccc1F)NC1CC1	none (no result: Shiga toxin inh, Pf growth 48h, NS1 inh, Cycloheximide cs, Pf growth 96h)
O=S(=O)(c1ccc(Cl)cc1)N1CCCC(c2nc(-c3ccc(F)cc3)no2)C1 (stereo not drawn)	Pf growth 48h inconclusive (no result: Shiga toxin inh, NS1 inh, Cycloheximide cs)
COc1ccc(CNC(NC(=O)c2ccccc2)(C(F)(F)F)C(F)(F)F)cc1	Pf growth 48h 12µM, Pf growth 96h inconclusive
N=C(N)SCCON1C(=O)c2ccccc2C1=O	none (no result: Shiga toxin inh, Pf growth 48h, Cycloheximide cs, SARS PLP yeast, Pf growth 96h)
CCCc1cc(=O)oc2cc(OCc3ccc(C(=O)O)cc3)ccc12	Shiga toxin inh 130, Cycloheximide cs 47, Pf growth 96h inconclusive
